The record followed here is PubChem BioAssay (NCATS).

Test [1] has as its target Cytochrome P450 3A4 (Homo sapiens) (UniProt P08684). In words: qHTS Assay for Inhibitors and Substrates of Cytochrome P450 3A4 (AID 884). Also: potency is read from the fitted curve at half-maximal effect; nearly all actives have a fitted effect of over 50% in size. In short, it runs like this:
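Luminescent readout of luciferin produced by CYP3A4 (20 nM) dealkylation of Luciferin-PPXE, 25 uM (its KM). NADPH-driven reaction ran 60 min at RT after 10 min compound preincubation; data scaled to 57 uM ketoconazole as 100% inhibition.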

Test [2] has the same target. The test is described as follows: qHTS Assay for Activators of Cytochrome P450 3A4 (AID 885). Also: nearly all actives have a fitted effect of over 65% in size. In short, it runs like this:
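Luminescent readout of luciferin formed from 25 uM Luciferin-PPXE (KM level) by 20 nM CYP3A4 in 200 mM KPO4, with 60 min NADPH-driven reaction at room temperature after 10 min compound exposure. Ketoconazole (57 uM) defined 100% inhibition.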

Test [3] has as its target Cytochrome P450 2D6 (Homo sapiens) (UniProt P10635). In words: qHTS Assay for Inhibitors and Substrates of Cytochrome P450 2D6 (AID 891). Also: nearly all actives have a fitted effect of over 60% in size. Also: potency is read from the fitted curve at half-maximal effect. In short, it runs like this:
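Luminescent read-out of luciferin formed by 5 nM human CYP2D6 demethylating 30 uM Luciferin-ME EGE (Km level) over 60 min at room temperature after NADPH regeneration addition. Data normalized to full inhibition by 1.43 uM quinidine.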

Test [4] concerns the target Cytochrome P450 2C19 (Homo sapiens) (UniProt P33261). The test is described as follows: qHTS Assay for Inhibitors and Substrates of Cytochrome P450 2C19 (AID 899). Also: nearly all actives have a fitted effect of over 60% in size. Also: potency is read from the fitted curve at half-maximal effect. In short, it runs like this: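 In 50mM KPO4, the reaction held 5nM enzyme and KM-level (10uM) Luciferin-H EGE; it ran 60 min at 37C after NADPH regeneration and a 10 min compound preincubation. Luminescence values were scaled to 57uM ketoconazole as complete inhibition.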
A general note: qHTS replaces the single test concentration by a dilution series.

Test [5] is described as follows: Confirmation and Secondary Assay for Modulators of Hemoglobin Beta Chain Splicing at IVS2 654 locus (AID 910).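 Also: per-well total GFP intensity by laser scanning cytometry after 2-day treatment; % of control where 0% means no effect.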 In short, it runs like this: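 HeLa cells stably carrying EGFP interrupted by mutant beta-globin IVS2-654 intron (CMV-driven) were treated with compound for 2 days at 37C; corrected splicing was scored as total peak GFP intensity per well (488 nm excitation, 500-520 nm emission).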

Test [6] in a line: Confirmation and Secondary Assay for Modulators of Hemoglobin Beta Chain Splicing at IVS2 705 locus (AID 930).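 Also: HeLa cells stably expressing the EGFP-705 splicing reporter; GFP fluorescence per well restored by corrected splicing of the IVS2-705 intron in EGFP; series mostly up to about 46 µM; % of control where 0% means no effect.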 In a few lines:
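Assay measures total GFP intensity per well in HeLa EGFP-705 cells after 2 days with compound; mis-splicing normally truncates EGFP, so fluorescence indicates corrected splicing.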

Test [7] in a line: qHTS Assay for Identification of Small Molecule Agonists for Hypoxia Response Element Signaling Pathway (AID 914; active = well fitted activation curve with a large enough effect in the signal ratio, with a control signal flat, not every such curve was filed as active; the % refers to the signal ratio; also: % of control where 0% means no effect). Particulars: ME-180 (cervical carcinoma) HRE-bla reporter, beta-lactamase ratio, CoCl2, 17 h; stronger effect = higher value. In short, it runs like this:
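Compounds in a titration series were added to ME-180 reporter cells alongside an EC50 level of CoCl2. After 17 hours, beta-lactamase activity was read as the 460nm/530nm emission ratio of CCF4, giving AC50 values.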

SMILES strings stand for the structures. Several values for one entry are separate records, joined by “and”; a condition that tells them apart may be missing. Equal entries are not always repeated. Records with an inconclusive call do not appear. Where a structure was tested more than once in an assay, its records may differ in their call. Activity calls are given as the source filed them. Unless noted, calls follow the shape of the dose curve; as a rule, active = well fitted curve in the direction sought with a large enough effect; inconclusive = small, poorly fitted or top-dose-only effect, or another doubt; inactive = no such curve, though single readings can be large; an effect the other way counts as inactive or inconclusive.

Cytochrome P450 3A4 (Homo sapiens), sequence (P08684 whole entry, looked up): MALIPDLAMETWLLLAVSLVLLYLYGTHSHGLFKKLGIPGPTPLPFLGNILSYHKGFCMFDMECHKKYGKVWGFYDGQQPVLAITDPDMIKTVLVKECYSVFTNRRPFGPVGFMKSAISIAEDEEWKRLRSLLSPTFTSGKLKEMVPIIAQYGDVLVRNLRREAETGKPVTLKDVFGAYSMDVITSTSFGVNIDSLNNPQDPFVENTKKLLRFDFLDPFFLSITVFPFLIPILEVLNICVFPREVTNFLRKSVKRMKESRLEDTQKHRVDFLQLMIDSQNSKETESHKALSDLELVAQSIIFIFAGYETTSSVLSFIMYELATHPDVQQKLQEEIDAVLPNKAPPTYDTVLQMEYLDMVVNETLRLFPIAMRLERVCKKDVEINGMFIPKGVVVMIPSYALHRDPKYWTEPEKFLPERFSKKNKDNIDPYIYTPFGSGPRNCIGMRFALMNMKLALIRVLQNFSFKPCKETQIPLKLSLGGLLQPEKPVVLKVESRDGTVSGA
Cytochrome P450 2C19 (Homo sapiens), sequence (P33261 whole entry, looked up): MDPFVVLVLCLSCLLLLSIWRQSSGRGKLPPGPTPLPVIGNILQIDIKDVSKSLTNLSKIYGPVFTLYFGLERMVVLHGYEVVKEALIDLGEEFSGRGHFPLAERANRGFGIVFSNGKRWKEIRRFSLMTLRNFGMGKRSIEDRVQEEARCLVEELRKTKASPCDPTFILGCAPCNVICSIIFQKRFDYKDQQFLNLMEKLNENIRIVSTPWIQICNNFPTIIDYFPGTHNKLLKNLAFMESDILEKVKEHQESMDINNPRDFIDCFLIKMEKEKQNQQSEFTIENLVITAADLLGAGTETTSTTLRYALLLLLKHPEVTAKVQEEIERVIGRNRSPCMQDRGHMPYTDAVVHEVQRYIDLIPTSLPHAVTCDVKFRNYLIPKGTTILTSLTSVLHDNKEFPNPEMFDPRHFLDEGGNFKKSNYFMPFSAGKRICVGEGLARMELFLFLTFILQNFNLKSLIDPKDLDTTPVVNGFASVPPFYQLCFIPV
Cytochrome P450 2D6 (Homo sapiens), sequence (P10635 whole entry, looked up): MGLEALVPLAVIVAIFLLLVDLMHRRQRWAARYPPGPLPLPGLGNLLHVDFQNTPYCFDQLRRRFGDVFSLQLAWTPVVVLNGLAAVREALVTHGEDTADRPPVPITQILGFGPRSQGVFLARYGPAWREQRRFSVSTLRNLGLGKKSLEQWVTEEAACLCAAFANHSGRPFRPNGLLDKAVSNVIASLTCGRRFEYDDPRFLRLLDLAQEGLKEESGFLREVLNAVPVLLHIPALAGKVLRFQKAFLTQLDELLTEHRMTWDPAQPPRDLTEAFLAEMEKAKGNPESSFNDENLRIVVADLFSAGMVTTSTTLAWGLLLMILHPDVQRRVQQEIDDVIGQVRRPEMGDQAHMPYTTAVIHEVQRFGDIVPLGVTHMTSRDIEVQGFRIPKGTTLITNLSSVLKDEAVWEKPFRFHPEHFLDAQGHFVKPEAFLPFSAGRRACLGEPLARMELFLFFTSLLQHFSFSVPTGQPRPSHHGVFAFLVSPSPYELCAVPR

As for `O=C(/C=C\c1ccc2c(c1)OCO2)c1ccc(F)cc1`, the Potency was 3.16 µM (active) in test [1] and 2 µM (active) in test [3]. Besides, the activity change, positive = activation in test [2] was -89.5% [at 11.4 µM] (inactive).

Regarding `C=CCOC(=O)C(C(C)=O)C(NC(=O)OC)c1ccccc1` (stereo not drawn), the Potency in test [1] was 3.98 µM (active); in test [4], 631 nM (active). Also, in test [2], the activity change, positive = activation is -86.9% [at 11.4 µM] (inactive). Besides, the Potency result in test [3] was “inactive”.

On to `CC(C)(C)c1ccc(OC2C(O)COC2/C=C/C#Cc2ccccc2)cc1` (stereo not drawn), for which the Potency was 3.16 µM (active) and 3.98 µM (active) in test [1]; 3.16 µM (active) and inactive in test [4]. For the same compound, in test [2], the activity change, positive = activation was -77.1% [at 11.4 µM] (inactive) and -67.5% [at 11.4 µM] (inactive). In test [3], the Potency entry was “inactive”.

On to `CCOC(c1cc(OC)cc([N+](=O)[O-])c1OC)C(C)C(OC)[C@@H](C)/C=C/CC(=O)OC` (stereo partly drawn), for which the Potency was 3.98 µM (active) in test [1] and 1000 nM (active) in test [4]. Also, the activity change, positive = activation in test [2] was -78.6% [at 11.4 µM] (inactive). Besides, the Potency entry in test [3] was “inactive”.

On to `Cc1ccc(/C=C/C2=CC3(C)CC2(C)C(c2ccc(C)cc2)CC3=O)cc1` (stereo not drawn), for which the Potency in test [1] was 3.98 µM (active). In test [2], the activity change, positive = activation was -95.3% [at 11.4 µM] (inactive). Besides, the Potency entry in test [3] is “inactive”.

`CCCCC#CC1C=CC(Oc2ccc(C(=O)OC)cc2)C(COC(=O)OCC)O1` (stereo not drawn): in test [1], the Potency is 3.98 µM (active). The activity change, positive = activation in test [2] is -80.8% [at 11.4 µM] (inactive). The Potency result in test [3] and in test [4] was “inactive” in each case.

Take `CCC1=C2CC[C@H]3C(=O)NC(=O)[C@H]3[C@H]2[C@@]2(Cc3ccccc3)C(=NCC3CC3)OC(=O)N2C1=O`: the Potency in test [1] was 15.8 µM (active). For the same compound, in test [2], the Potency entry is “inactive”.

`C/C=C/OC(=O)NC(c1ccccc1)[C@]1(C(C)=O)CCOC1=O` (stereo partly drawn): the Potency was 0.0316 µM (active) in test [1] and 158 nM (active) in test [4]. In addition, in test [2], the activity change, positive = activation was -81.2% [at 11.4 µM] (inactive). For the same compound, the Potency entry in test [3] was “inactive”.

Regarding `COc1c2c(cc3occ(-c4ccc5c(c4)OCO5)c(=O)c13)OC(C)(C)C=C2`, the Potency in test [1] is 2.51 µM (active). In addition, the Potency entry in test [2] was “inactive”. In addition, the result in test [5] and in test [6] was inactive.

On to `C=CCOC(=O)C(C(C)=O)C(NC(=O)OC)c1ccc(F)cc1` (stereo not drawn), for which the Potency is 3.16 µM (active) in test [1] and 398 nM (active) in test [4]. The activity change, positive = activation in test [2] was -78% [at 11.4 µM] (inactive). Besides, the Potency entry in test [3] is “inactive”.

With `CC(=O)OCC1OC(c2ccc3c(c2)OCO3)C=CC1OC(C)=O` (stereo not drawn), the Potency in test [1] was 3.98 µM (active); in test [4], 316 nM (active). For the same compound, the activity change, positive = activation in test [2] was -75.4% [at 11.4 µM] (inactive).

On to `CC1(C)C(=O)C=C[C@@]2(C)C1C=C[C@@]1(C)C2CC[C@@]2(C)C(c3ccoc3)OC(=O)C3OC312` (stereo partly drawn), for which the Potency in test [1] was 7.94 µM (active). In test [2], the Potency entry is “inactive”. The result in test [5] and in test [6] was inactive.

Take `CCO[C@H](c1cc(OC)cc([N+](=O)[O-])c1OC)[C@H](C)/C=C\CC(=O)OC`: the Potency was 3.98 µM (active) in test [1] and 398 nM (active) in test [4]. Further, the activity change, positive = activation in test [2] is -72.1% [at 11.4 µM] (inactive).

Consider `COc1ccc(O[C@H]2C=C[C@@H](c3ccccc3)O[C@H]2CO/N=C(/C)CCC(=O)OC[C@@H]2O[C@H](c3ccccc3)C=C[C@@H]2Oc2ccc(OC)cc2)cc1`, for which the Potency in test [1] was 3.98 µM (active). Further, in test [2], the activity change, positive = activation was -65.1% [at 11.4 µM] (inactive). In addition, in test [7], the activation is 3.42% (inactive).

As to `COc1cccc([C@@H]2Oc3ccc(OC)cc3/C(=N/OC[C@@H](O)COCc3ccco3)[C@@H]2O)c1`, the Potency was 3.16 µM (active) in test [1] and 1580 nM (active) in test [4]. Besides, the activity change, positive = activation in test [2] is -84.1% [at 11.4 µM] (inactive).

As for `COc1cccc(-c2cc(=O)c3ccc(OC)cc3o2)c1`, in test [1], the Potency was 7.94 µM (active). In addition, the Potency result in test [2] is “inactive”. The result in test [5] and in test [6] was inactive.

Take `C=CC[C@@H]1C=C[C@H](Oc2ccc(C)cc2)[C@H](COC(=O)NCc2cccc3ccccc23)O1`: the Potency in test [1] is 3.16 µM (active); in test [4] it was 1260 nM (active). In test [2], the activity change, positive = activation is -96.8% [at 11.4 µM] (inactive).

On to `CCOC(=O)OCC1OC(C#Cc2ccccc2)C=CC1OC(=O)OCC` (stereo not drawn), for which the Potency in test [1] is 3.98 µM (active); in test [4] it was 2510 nM (active). Moreover, the activity change, positive = activation in test [2] is -79.4% [at 11.4 µM] (inactive). Moreover, the Potency result in test [3] is “inactive”.

Consider `COc1ccc(/C=C/N(CCc2ccc(OC)c(OC)c2)C(=O)C(F)(F)F)cc1`, for which the results for the Potency in test [1] and in test [4] were 2 µM (active) and 79.4 nM (active), respectively. In test [2], the activity change, positive = activation is -97.3% [at 11.4 µM] (inactive).

With `COc1cc(OC)c2c(=O)c(-c3ccc4c(c3)OCO4)coc2c1`, the Potency in test [1] is 6.31 µM (active). Also, the Potency entry in test [2] is “inactive”. Further, the compound was classed as inactive in test [5] and in test [6].

As for `CCc1cc2c(nc1CC)CCN(CC/C(C)=N/O[C@@H](C)c1cn([C@H](CO)Cc3ccccc3)nn1)C2`, the Potency in test [1] is 3.16 µM (active) and 3.98 µM (active). For the same compound, the activity change, positive = activation in test [2] is -78.5% [at 11.4 µM] (inactive) and -65.5% [at 11.4 µM] (inactive). Further, the activation in test [7] was -4.74% (inactive).
